The list is not random: actives were taken first. Their share in the collection is about 2.4%.
Mito fusion yeast – mitochondrial division inhibition or fusion activation; S. cerevisiae fusion-defective mutant growth rescue, CellTiterGlo 48 h; Potency, µM (series often up to 46.1 µM), without a hit: at the top dose growth rescue (activation), actives largely listed as activators; 0.23% of 320,000 active; note: % of control where 0% means no effect; nearly all actives have a fitted effect of over 45% in size
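Temperature-sensitive fusion-defective S. cerevisiae (e.g. fzo1-1, mgm1-5) were grown with compound in YPEG medium (3% ethanol, 3% glycerol) for 48 hours at 37C. Growth rescue was measured as viability by CellTiterGlo luminescence after 10 minutes at ambient.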
A-T KAP1 phos – potential ataxia-telangiectasia treatment | F2112 A-T fibroblasts, KAP-1 phosphorylation AlphaLISA; neocarzinostatin DNA damage 30 min before lysis | Potency, µM (doses to about 57.5 µM), inactives show top-dose activation, hits mostly activators | 0.19% of 320,000 active; note: % of control where 0% means no effect; nearly all actives have a fitted effect of over 45% in size
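ATM-like activity read as KAP-1 phosphorylation via AlphaLISA donor/acceptor antibody pairs after lysis and 6 hr at 25C. Cells were ATM-null patient fibroblasts (F2112, hTERT), dosed 60 min, then exposed to the DSB inducer NCS for 30 min.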
FUS suppressor – FUS proteinopathy suppression in yeast; S. cerevisiae FUS-expressing, growth rescue, OD600, 24 h; AID 1347120; 0.24% of 390,000 active; Potency, µM (doses to about 76.6 µM), usual class: activators;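 note: plate controls were DMSO vehicle for no effect and reference control for full effect; nearly all actives have a fitted effect of over 55% in size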
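FUS-expressing yeast, raffinose-pregrown, induced in 2% galactose minimal medium at OD 0.005; compounds in a dilution series, 24hr at 30C. Growth restoration read as absorbance at 600 nm. CP55940 positive control, DMSO negative.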
aSyn yeast inh – inhibitors of alpha-synuclein toxicity in yeast; Potency, µM (titrated, usually from 46.1 µM), inactives show at the highest dose growth rescue (activation), hits mostly activators; Yeast expressing alpha-synuclein, growth rescue, BacTiter-Glo, 24 h; 0.14% of 370,000 active; note: % of control where 0% means no effect; nearly all actives have a fitted effect of over 65% in size
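Galactose-induced alpha-syn yeast (OD600=0.02, raffinose-pregrown) + pinned cpd, 24 hr, 30 deg C; growth by BacTiter-Glo luminescence. Growth restoration scores as activation.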
TDP-43 yeast inh – inhibitors of TDP-43 toxicity in yeast; TDP-43 expressing yeast growth rescue, BacTiter-Glo, 24 h; Potency, µM (series often up to 46.1 µM), for the others: at the top dose growth rescue (activation), most hits filed as activators; 1.8% of 410,000 active; AID 652104; note: % of control where 0% means no effect; nearly all actives have a fitted effect of over 50% in size
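Readout is BacTiter-Glo luminescence of cell growth, so inhibitors register as activators. TDP-43-expressing yeast at OD600=0.02 in galactose medium, after raffinose pregrowth to mid-log, were incubated with compound for 24 hr at 30 deg C.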
Abeta rescue – restores growth of yeast expressing A-beta42 peptide; yeast expressing A-beta42, growth rescue, OD600, 48 h; response scale: 0% DMSO, 100% iron-clioquinol control; Potency, µM (series often up to 46.1 µM), usual class: activators; 0.063% of 410,000 active; note: nearly all actives have a fitted effect of over 55% in size
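Growth rescue measured by 600 nm absorbance after 48 h yeast culture at 30 C with compound. Values normalized between DMSO and an equimolar ferric chloride plus clioquinol control.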
The depositor's hits bear a star; i = inactive; u = inconclusive; x = no result given; [ ] = remark or other dose. Calls come from the whole dose curve; as a rule, active = well fitted curve in the direction sought with a large enough effect; inconclusive = small, poorly fitted or top-dose-only effect, or another doubt; inactive = no such curve, though single readings can be large; an effect the other way counts as inactive or inconclusive. Potency is the fitted concentration of half-maximal effect.

SMILES	Mito fusion yeast	A-T KAP1 phos	FUS suppressor	aSyn yeast inh	TDP-43 yeast inh	Abeta rescue
CCOC(=O)CNC(c1ccccc1)c1cc(Br)ccc1NC(=O)CCN1CCOCC1 (stereo not drawn)	u	u	i	-7%	22µM*	i
c1ccc(CN2CCN(c3ncnc4sccc34)CC2)cc1	x	x	i	x	x	x
Cc1ccc(NC(=O)CN2C(=O)CCSc3ccccc32)cc1C	x	x	i	x	x	x
O=C(/C=C/c1cccc([N+](=O)[O-])c1)c1ccco1	-24%	7%	i	12%	6.3µM*	i
CCCCCCCCN1C(=O)[C@@H](CC(=O)NCc2cccc3ccccc23)C[C@@]2(C(=O)OC)C1=C[C@H](COCc1ccccc1)O[C@@H]2C	x	x	i	x	x	x
Cc1ccc(Nc2nc(CSc3nnc(-c4ccccc4)n3C)cs2)cc1	16%	-2%	i	10%	18µM*	i
Cn1cc(-c2cc3n(n2)CCC(=O)N3CC(=O)NCc2ccccc2)c2ccccc21	x	x	i	x	16%	i
Cc1csc(NC(=O)c2cc3c(s2)CCCC3)n1	3%	u	i	-37%	28µM*	i
Cc1cc(N2CCOCC2)n2ncc(-c3ccc(Cl)cc3)c2n1	-3%	3%	i	-1%	18%	i
CN1[C@@H](Cc2ccccc2)COc2cccc(F)c2S1(=O)=O	x	x	i	x	x	x
Cc1ccc(-c2nc3scc(CCNS(=O)(=O)c4c(C)noc4C)n3n2)cc1	x	x	i	x	12%	i
Cc1c(Cl)cccc1NC(=S)NCCc1ccc(Cl)cc1	-27%	2%	i	10%	u	10µM*
CCN(C(=O)c1cc2c(=O)n3ccccc3nc2n1CCCOC)C1CCCCC1	-3%	28µM*	i	13%	0%	i
COc1ccc(-c2csc(-n3cccn3)n2)cc1	-18%	-9%	i	2%	10µM*	i
Cc1nc2c(-c3ccccc3)c(C)[nH]n2c(=O)c1Cc1ccc(Br)cc1	x	x	i	x	17%	i
C=CCN1C(=O)[C@@H](CC(=O)N2CCN(C(=O)C3CC3)CC2)[C@]2(C(=O)OCC)CCCCC/C=C/12	x	x	i	x	x	x
COc1cc(C(=O)NC(=S)Nc2nc(-c3ccc(F)cc3)cs2)cc(OC)c1OC	2%	1%	i	-3%	-13%	i
COC(=O)c1ccc(NCc2c(O)ccc(O)c2Br)cc1Cl	x	x	x	-21%	20µM*	i
O=C(Cc1ccc(OCC2CCCCC2)cc1)NO	x	x	x	22µM*	x	x
Fc1ccc(C2CC(c3cccs3)=NN2c2ccccc2)cc1 (stereo not drawn)	25%	32µM*	i	2%	18%[9.22 µM]	i
CCOCc1nnc(NC(=O)c2ccc3c(c2)OCO3)s1	x	x	i	-3%	4%	i
CCc1cc2c(cc3c(=O)n(CC(=O)NC4CCCCC4)ncn32)s1	x	x	i	x	21%	i
CCOc1ccc2nc(NC(=O)C3(C)CC3(Br)Br)sc2c1 (stereo not drawn)	x	x	i	-34%	18µM*	u
Clc1ccc(CN2CCCCCC2)cc1	-1%	1%	i	-1%	-20%	i
COc1ccc(-c2onc(C)c2C)cc1S(=O)(=O)N1CCN(c2ccc(Cl)cc2)CC1	x	x	i	x	21%	i
SMILES	Mito fusion yeast	A-T KAP1 phos	FUS suppressor	aSyn yeast inh	TDP-43 yeast inh	Abeta rescue
O=C(c1cc(-c2ccco2)nc2ccccc12)N1CCCC(C(F)(F)F)C1 (stereo not drawn)	11%	7%	i	-22%	35µM*	i
O=C(Nc1ccccc1Sc1ccccc1)c1ccccc1	15%	3%	i	-1%	11µM*	u
Cc1ccc(C(=O)CC2(O)C(=O)N(CCc3ccccc3)c3ccc(Br)cc32)o1 (stereo not drawn)	15%	7%	u	25%	-11%	i[9.22 µM]
O=C(CN1CCc2onc(-c3ccc(-n4cc(C5=CCCCC5)nn4)cc3)c2C1=O)N1CCOCC1	x	x	i	x	x	x
Cn1c2ccccc2c(=O)c2cc(C#Cc3cccc(N)c3)ccc21	u	0%	i	1%	13µM*	i
CC1CC(=O)N(CC(=O)Nc2ccc(F)cc2F)c2ccccc2S1 (stereo not drawn)	x	x	i	-11%	u	i
C=CCN1C(C(=O)OC)CN(Cc2cn(Cc3ccc(Cl)cc3)nn2)CCS1(=O)=O (stereo not drawn)	x	x	i	x	x	x
CNC(=S)N1CCC(Cc2ccccc2)CC1	-9%	1%	i	2%	4%	u
Cc1cc(NCCCCCCCNc2cc(C)nc3cc([N+](=O)[O-])ccc23)c2ccc([N+](=O)[O-])cc2n1	x	x	x	1%	14µM*	i
C=CCn1c(NC(=O)c2ccccc2)nc2ccccc21	-2%	2%	i	2%	18µM*	i
O=C(N[C@@H]1C/C=C\C[C@H](CC(=O)N(CCO)Cc2ccccc2)C(=O)N[C@@H](Cc2ccccc2)COC1=O)OCC1c2ccccc2-c2ccccc21	x	4%	32µM*	7%	9%	i
CCOC(=O)c1noc2ncnc(N3CCN(c4cccc(C(F)(F)F)c4)CC3)c12	x	x	i	x	u	i
NNc1nc2c(-c3cccc(C(F)(F)F)c3)nnn2c2ccccc12	u	25µM*	i	1%	7%	i
Nc1ccc2nc(-c3ccc(-c4nc5ccc(N)cc5[nH]4)cc3)[nH]c2c1	1%	12%	i	9%	14µM*	u
COc1ccccc1CNc1ccc([N+](=O)[O-])cc1C	17%	7%	i	2%	u	i
C[C@H](NC(=O)/C=C/[C@H]1O[C@@H](n2ccc(=O)[nH]c2=O)[C@H](O)[C@@H]1O)C(=O)O	x	x	i	-2%	21%	i
Cc1ccc(S(=O)(=O)Nc2cccc3cccnc23)cc1	0%	x	i	u	35µM*	i
CCN1C(=O)[C@H]2[C@@H](c3ccc(-c4cccc(Cl)c4)c(OC)c3)N[C@@](Cc3ccccc3)(C(=O)OC)[C@H]2C1=O	13%	-6%	u	6%	-7%	i
COC(=O)C1=CN(C2CC2)C=C(C(=O)OC)C1c1ccc(C(F)(F)F)cc1	-1%	27%	i	-2%	-10%	i
CC(OC(=O)c1ccc(NS(=O)(=O)c2cccs2)cc1)C(=O)N(C)C1CCCCC1 (stereo not drawn)	0%	-3%	32µM*	-3%	-6%	i
CCOc1ccc(-c2nnn(CC(=O)N3CCCC(C)C3)n2)cc1 (stereo not drawn)	0%	-2%	i	2%	u	i
CNc1nc(N)c([N+](=O)[O-])c(Nc2ccccc2)n1	x	x	i	x	x	x

From PubChem
